Source: PubChem BioAssay AID779 (Sanford-Burnham Center for Chemical Genomics, 2007)
A number with no mark means an inactive call. No rule for the calls is given here.

experiment: PLAP enzyme activity inhibition – biochemical, colorimetric, counter-screen, dose response (AID 779); settings: colorimetric OD read-out

Row | Compound | IC50 [µM]
1 | O=C(/C=C/c1ccccc1)c1cc(Br)ccc(=O)c1O | > 50
2 | N#Cc1sc2nc(-c3cccs3)cc(-c3ccccc3)c2c1N | > 50
3 | Cc1ccc(CNC(=O)CN2CCC(C(N)=O)CC2)cc1 | > 50
4 | CCN(CCNC(=O)C1CCCN(S(=O)(=O)CC)C1)c1ccccc1 (configuration not stated) | > 50
5 | CCOC(=O)c1c(C)oc2c1c(C(c1cccnc1)N1CCOCC1)c(O)c1ccccc12 (configuration not stated) | > 50
6 | CCSc1nnc(NC(=O)C(C(F)(F)F)C(F)(F)F)s1 | > 50
7 | C=CCn1c(SCC(=O)Nc2ncc(Cc3cc(C(F)(F)F)ccc3Cl)s2)nnc1-c1ccncc1 | > 50
8 | Clc1ccccc1CSc1nnc(-c2ccco2)c(-c2ccco2)n1 | > 50
9 | O=[N+]([O-])/C=C/c1cn(Cc2ccccc2)c2ccccc12 | > 50
10 | O=C1/C(=C\c2ccco2)SC(=S)N1Cc1ccccc1 | > 50
11 | CCOC(=O)N1CCN(C(=O)CSc2nnc(-c3c[nH]c4ccccc34)n2CCOC)CC1 | > 50
12 | Oc1ccc(-c2cn3c(n2)SCC3)cc1O | > 50
13 | CCOC(=O)c1cc(-c2ccc(/C=C3/C(=O)NC(=O)C(C#N)=C3C)o2)ccc1Cl | > 50
14 | COc1ccc(OC)c(NC(=O)CSc2nc3ccccc3cc2Cc2ccccc2)c1 | > 50
15 | CC1CCCN(c2nc3ccccc3nc2C(C#N)C(=O)OC2CCCCC2)C1 (configuration not stated) | > 50
16 | COc1ccc(N(C(=O)c2ccco2)S(=O)(=O)c2cc(Cl)c(Cl)cc2Cl)cc1 | > 50

Row | Compound | IC50 [µM]
17 | COc1cc(NC(=O)c2ccc(COCC(F)(F)F)cc2)cc(OC)c1OC | > 50
18 | O=C(O)c1ccc(CN(c2ccccn2)S(=O)(=O)c2ccccc2)cc1 | > 50
19 | CCOC(=O)c1cc(OC(=O)c2ccccc2OC)n(-c2ccccc2)n1 | > 50
20 | Cc1ccsc1/C=C/C1=Cc2c(sc(NC(=O)CSc3n[nH]c(N)n3)c2C#N)C(C)(C)C1 | > 50
21 | CCCSC1=N/C(=C\C=C\c2ccco2)C(=O)S1 | > 50
22 | CN(C)c1ccc(/C=C/C(=O)c2cccc(Br)c2)cc1 | > 50
23 | CC(C)C(C(=O)O)N1C(=O)/C(=C/C=C/c2ccco2)SC1=S (configuration not stated) | > 50
24 | Brc1ccc(-c2nnc(-c3cccc(Br)c3)o2)cc1 | > 50
25 | Cc1ccc(C)c(OCc2nnc(N)s2)c1 | > 50
26 | CC(C(=O)O)N1C(=O)/C(=C/C=C/c2ccco2)SC1=S (configuration not stated) | > 50
27 | COC(=O)Sc1nnc(-c2ccc(Br)cc2)o1 | > 50
28 | COc1ccc(NC2=Nc3ccccc3N3C2=Nc2c(c(C)nn2-c2ccc(C)cc2)C3c2cccnc2)cc1 (configuration not stated) | > 50
29 | CCSC1=N/C(=C\c2ccc(-c3ccccc3[N+](=O)[O-])o2)C(=O)S1 | > 50
30 | CCn1c(O)c(/C=N/N=C/c2ccccc2)c2ccc(C3=NNC(=O)CC3)cc21 | > 50
31 | Cc1ccccc1C(=O)c1cccn1CC(=O)NCC1CCCO1 (configuration not stated) | > 50
32 | CCn1c(SCc2nc(-c3ccccc3)no2)nnc1-c1cccs1 | > 50
